From PubChem BioAssay (NCATS) come the findings set out here.

Assay [1] concerns the target Cytochrome P450 3A4 (Homo sapiens) (UniProt P08684). Description: qHTS Assay for Inhibitors and Substrates of Cytochrome P450 3A4 (AID 884). Also: nearly all actives have a fitted effect of over 50% in size. Also: potency is read from the fitted curve at half-maximal effect. As to activity change, negative = inhibition: % is scaled to controls: 0 for no effect and ±100 for the full control effect. The gist of the method:
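Luminescent readout of luciferin produced by CYP3A4 (20 nM) dealkylation of Luciferin-PPXE, 25 uM (its KM). NADPH-driven reaction ran 60 min at RT after 10 min compound preincubation; data scaled to 57 uM ketoconazole as 100% inhibition.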

A short description of assay [2]: Confirmation and Secondary Assay for Modulators of Hemoglobin Beta Chain Splicing at IVS2 654 locus (AID 910).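 Also: HeLa cells stably carrying EGFP split by mutant beta-globin IVS2-654 intron; per-well total GFP intensity by laser scanning cytometry after 2-day treatment; % of control where 0% means no effect.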 A digest of the protocol:
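Readout: per-well total peak green fluorescence (488 nm ex, 500–520 nm em) from objects 5–250 µm, reflecting correct splicing of an EGFP-654 reporter. Compounds were applied for 2 days at 37 °C to overnight-plated HeLa EGFP-654 cells; controls were DMSO and 500 nM IVS2-654 PNA.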

A short description of assay [3]: Confirmation and Secondary Assay for Modulators of Hemoglobin Beta Chain Splicing at IVS2 705 locus (AID 930).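 Also: HeLa cells stably expressing the EGFP-705 splicing reporter; GFP fluorescence per well restored by corrected splicing of the IVS2-705 intron in EGFP; % of control where 0% means no effect.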 The gist of the method:
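Fluorescence gain (488 nm laser, 500-520 nm PMT) reflects restored correct splicing of a mutant IVS2-705 intron inside EGFP in stably transfected HeLa cells after 2-day compound treatment.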

Assay [4] is described as follows: qHTS Assay for Lipid Storage Modulators (AID 1519; calls by dose curve; also: potency is read from the fitted curve at half-maximal effect; as to activity change, negative = inhibition: % is scaled to controls: 0 for no effect and ±100 for the full control effect). As to conditions: Drosophila S3 cells, BODIPY lipid droplet/cell ratio, laser cytometry, cells loaded with oleic acid. The gist of the method: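 Cells seeded at 5,000 per well were treated with compounds over a concentration series and loaded with oleic acid (400 uM, as added). Lipid droplet fluorescence (488 nm excitation, 500-530 nm channel) was read by laser-scanning cytometry and normalized to 20 uM Triacsin C.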

Assay [5] addresses Cytochrome P450 3A4 (Homo sapiens) (UniProt P08684). Description: qHTS Assay for Activators of Cytochrome P450 3A4 (AID 885). Also: nearly all actives have a fitted effect of over 65% in size. The gist of the method: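 Human CYP3A4 dealkylates Luciferin-PPXE to luciferin, which luciferase detection converts to light. Substrate was at its KM (25uM), buffer 200mM KPO4, reaction 60 min at RT.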
(In general: qHTS replaces the single test concentration by a dilution series.)

Assay [6] addresses Cytochrome P450 2D6 (Homo sapiens) (UniProt P10635). Description: Cytochrome P450 family 2 subfamily D member 6 (CYP2D6) small molecule antagonists: luciferase biochemical (cell-free) qHTS assay (AID 1645840; active = well fitted curve in the direction sought with a large enough effect in the repeat runs; an effect the other way counts as inactive or inconclusive; also: potency is read from the fitted curve at half-maximal effect; nearly all actives have a fitted effect of over 55% in size). The gist of the method: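 P450-Glo CYP2D6 system: proluciferin substrate converted by enzyme to luciferin, read by luminescence proportional to activity. Enzyme-substrate mix with compound 10 min at room temperature, then NADPH regeneration 1 h before detection reagent.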

In assay [7] the target is Cytochrome P450 2C9 (Homo sapiens) (UniProt P11712). Description: Cytochrome P450 family 2 subfamily C member 9 (CYP2C9) small molecule antagonists: luciferase biochemical (cell-free) qHTS assay (AID 1645842; active = well fitted curve in the direction sought with a large enough effect in the repeat runs; an effect the other way counts as inactive or inconclusive; also: potency is read from the fitted curve at half-maximal effect; nearly all actives have a fitted effect of over 55% in size). The gist of the method: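 P450-Glo CYP2C9 system: proluciferin substrate with enzyme in mix containing 0.4% BSA, 10 min at room temperature, then NADPH regeneration solution added and incubated 1 h at 37C. Detection reagent stopped reaction; luminescence read after 20 min as RLU.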

For assay [8], the target named is Alpha-galactosidase (Coffea arabica) (UniProt Q42656). Description: Counterscreen for Glucocerebrosidase Inhibitors: qHTS Assay for Coffee Bean alpha-Galactosidase at pH 4.5 (AID 957).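 Also: plate controls were enzyme alone for no effect and no enzyme for full effect.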 A digest of the protocol:
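Fluorogenic read-out: 4-methylumbelliferone at Ex 365/Em 440 nm after NaOH/glycine stop (pH 10). Enzyme 2 nM, 4-MU-alpha-galactoside 80 uM, citrate buffer pH 4.5, 20 min RT; normalized to no-enzyme and enzyme controls.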
A general note: Counterscreens check selectivity or assay interference.

For assay [9] the target is unchanged. Description: Counterscreen for Glucocerebrosidase Inhibitors: qHTS Assay for Coffee Bean alpha-Galactosidase at pH 5.9 (AID 998).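 Also: plate controls were uninhibited enzyme for no effect and no-enzyme basal signal for full effect.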 A digest of the protocol: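 Fluorogenic 4-MU substrate hydrolysis, 80 uM substrate and 2 nM coffee bean alpha-galactosidase, pH 5.9 citrate buffer, 20 min at room temperature, then NaOH/glycine stop. Titration 0.7 nM–77 uM, normalized to no-enzyme and enzyme controls, AC50 via Hill equation.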

The mark [10] stands for this setting: measured here: cell count channel max response.
[11] abbreviates: measured here: lipid channel max response.

SMILES strings stand for the structures. Records with an inconclusive call do not appear. The source made the active and inactive calls. Unless noted, calls follow the shape of the dose curve; as a rule, active = well fitted curve in the direction sought with a large enough effect; inconclusive = small, poorly fitted or top-dose-only effect, or another doubt; inactive = no such curve, though single readings can be large; an effect the other way counts as inactive or inconclusive.

Sequence of Cytochrome P450 3A4 (Homo sapiens) (P08684 whole entry, looked up): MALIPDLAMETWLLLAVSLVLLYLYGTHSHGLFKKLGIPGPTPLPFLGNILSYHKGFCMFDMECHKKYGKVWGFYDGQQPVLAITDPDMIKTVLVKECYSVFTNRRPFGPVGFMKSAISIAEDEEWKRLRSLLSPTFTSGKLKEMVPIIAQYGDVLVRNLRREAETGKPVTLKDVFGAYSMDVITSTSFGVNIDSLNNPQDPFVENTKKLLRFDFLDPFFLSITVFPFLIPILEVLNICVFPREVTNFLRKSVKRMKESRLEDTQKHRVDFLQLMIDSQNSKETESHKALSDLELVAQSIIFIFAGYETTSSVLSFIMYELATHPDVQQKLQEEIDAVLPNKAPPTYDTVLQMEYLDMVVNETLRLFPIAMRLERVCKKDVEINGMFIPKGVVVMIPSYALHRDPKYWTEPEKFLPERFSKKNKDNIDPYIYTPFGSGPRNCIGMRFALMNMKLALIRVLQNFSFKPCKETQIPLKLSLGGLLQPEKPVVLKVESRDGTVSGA
Sequence of Alpha-galactosidase (Coffea arabica) (Q42656 whole entry, looked up): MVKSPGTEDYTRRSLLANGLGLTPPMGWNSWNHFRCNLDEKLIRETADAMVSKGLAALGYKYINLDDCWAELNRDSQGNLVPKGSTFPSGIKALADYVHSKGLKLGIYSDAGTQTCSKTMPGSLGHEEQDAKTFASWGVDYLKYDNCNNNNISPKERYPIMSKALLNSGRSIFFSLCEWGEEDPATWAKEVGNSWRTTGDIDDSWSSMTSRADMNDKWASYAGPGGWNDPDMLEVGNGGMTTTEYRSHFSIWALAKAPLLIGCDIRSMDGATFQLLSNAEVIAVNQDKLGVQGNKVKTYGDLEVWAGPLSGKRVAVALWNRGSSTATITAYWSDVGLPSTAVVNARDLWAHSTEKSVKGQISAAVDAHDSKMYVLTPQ
Sequence of Cytochrome P450 2D6 (Homo sapiens) (P10635 whole entry, looked up): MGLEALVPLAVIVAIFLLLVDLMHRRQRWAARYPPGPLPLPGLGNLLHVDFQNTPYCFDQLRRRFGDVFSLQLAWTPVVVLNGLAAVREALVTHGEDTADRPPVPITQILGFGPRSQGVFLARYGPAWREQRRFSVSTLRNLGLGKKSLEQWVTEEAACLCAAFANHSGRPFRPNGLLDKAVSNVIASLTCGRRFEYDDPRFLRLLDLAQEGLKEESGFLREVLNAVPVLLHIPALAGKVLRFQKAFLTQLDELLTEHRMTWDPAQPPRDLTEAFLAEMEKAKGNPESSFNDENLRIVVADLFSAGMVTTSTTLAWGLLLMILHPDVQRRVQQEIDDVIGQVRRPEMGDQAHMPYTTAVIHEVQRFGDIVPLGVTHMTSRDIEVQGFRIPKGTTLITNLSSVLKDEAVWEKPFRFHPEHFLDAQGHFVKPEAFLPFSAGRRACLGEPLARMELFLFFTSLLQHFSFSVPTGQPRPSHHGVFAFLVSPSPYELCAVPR
Sequence of Cytochrome P450 2C9 (Homo sapiens) (P11712 whole entry, looked up): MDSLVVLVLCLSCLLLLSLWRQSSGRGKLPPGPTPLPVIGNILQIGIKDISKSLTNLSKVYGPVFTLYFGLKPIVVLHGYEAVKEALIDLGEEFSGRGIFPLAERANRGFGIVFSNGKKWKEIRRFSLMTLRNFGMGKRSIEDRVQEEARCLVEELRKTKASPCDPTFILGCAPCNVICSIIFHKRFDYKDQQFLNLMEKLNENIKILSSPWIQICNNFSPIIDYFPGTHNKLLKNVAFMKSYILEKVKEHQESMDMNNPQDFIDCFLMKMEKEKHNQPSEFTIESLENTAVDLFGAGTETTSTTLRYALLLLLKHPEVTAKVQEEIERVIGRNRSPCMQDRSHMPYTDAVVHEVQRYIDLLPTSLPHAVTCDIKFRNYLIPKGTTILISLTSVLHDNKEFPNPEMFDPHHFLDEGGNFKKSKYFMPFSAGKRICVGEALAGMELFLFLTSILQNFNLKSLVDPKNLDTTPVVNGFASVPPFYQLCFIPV

Turning to `C=C1C([C@@]2(C)C(OC(C)=O)CC(=O)O[C@@](C)(COC(C)=O)C2CC(=O)OC)C(OC=O)C(OC(=O)C(OC(C)=O)C(C)CC)[C@]2(C)C(c3ccoc3)CC(=O)C12O` (stereo partly drawn), in [1], the Potency is 12.6 µM (active). Also, the Potency result in assay [2] and in [3] was “inactive” each time. For the same compound, the activity change, negative = inhibition in assay [4] (at 57.5 µM (top of the series)) is -5.86% (inactive). The max response in [4] (setting [10]) is 19%; in assay [4] (setting [11]) it was 13.8%.

Consider `COC(=O)COc1cc(Cl)c(Cl)cc1Cl`, for which the Potency entry in [1], in assay [2] and in [3] was “inactive” in each case. For the same compound, in assay [4] (at 57.5 µM (top of the series)), the activity change, negative = inhibition is 2.27% (inactive). Further, the values for the max response in assay [4] (setting [10]) and in assay [4] (setting [11]) were 13.1% and 15.5%, respectively.

With `CC1CC[C@@]2(OC1)OC1C(O)C3C4CC[C@H]5CC(O[C@@H]6O[C@@H](CO)[C@H](OC7OC(CO)C(O)C(OC8OCC(O)C(O)[C@H]8O)[C@@H]7O[C@@H]7OC(CO)[C@H](O)[C@@H](O[C@@H]8OC(CO)C(O)C(O)C8O)C7O)C(O)C6O)C(O)C[C@]5(C)C4CC[C@]3(C)C1C2C` (stereo partly drawn), the Potency entry in assay [5], in assay [2] and in [3] was “inactive” throughout. The activity change, negative = inhibition in assay [4] (at 57.5 µM (top of the series)) is -0.601% (inactive). Besides, the max response in assay [4] (setting [10]) was -28.8%; in [4] (setting [11]), -26%.

`N#C/C(=C\c1cccc(O)c1)C(=O)O`: the Potency entry in assay [1], in assay [2] and in assay [3] was “inactive” throughout. Also, the activity change, negative = inhibition in [4] (at 57.5 µM (top of the series)) was 5.07% (inactive). Besides, the figures for the max response in [4] (setting [10]) and in [4] (setting [11]) were 0.883% and 7.48%, respectively.

`COc1cc2c(cc1OC)[C@@H]1C(=O)c3ccc4oc(C(C)C)cc4c3OC1CO2` (stereo partly drawn): the Potency result in [2] and in assay [3] was “inactive” each time. In addition, in assay [4], the Potency was 2.51 µM (active). For the same compound, the figures for the max response in [4] (setting [10]) and in assay [4] (setting [11]) were -28.2% and -80.9%, respectively.

For the compound `CCN=C1Nc2ccc(Cl)cc2C(C)(c2ccccc2)O1` (stereo not drawn), the Potency in assay [6] is 10.7 µM (active); in assay [7], 9.52 µM (active).

As for `COc1cc2c(cc1O)CCNC2C` (stereo not drawn), the Potency result in assay [1], in [2] and in assay [3] was “inactive” each time. In addition, the activity change, negative = inhibition in assay [4] (at 57.5 µM (top of the series)) is 6.98% (inactive). Also, the max response in assay [4] (setting [10]) was 8.33%; in assay [4] (setting [11]) it was 17.5%.

`CC1=CCCC2C1(C)CCC(C)C2(C)CC/C(C)=C/C[n+]1cn(C)c2c(N)ncnc21` (stereo not drawn): the Potency result in [2] and in assay [3] was “inactive” each time. In addition, the activity change, negative = inhibition in assay [4] (at 57.5 µM (top of the series)) was 6.88% (inactive). The results for the max response in [4] (setting [10]) and in [4] (setting [11]) were 2.19% and 13.1%, respectively.

Regarding `C=C(C)C1CNC(C(=O)O)C1CC(=O)O` (stereo not drawn), the Potency result in [1], in assay [2] and in assay [3] was “inactive” each time. In assay [4] (at 57.5 µM (top of the series)), the activity change, negative = inhibition is 6.75% (inactive). Besides, the figures for the max response in assay [4] (setting [10]) and in assay [4] (setting [11]) were 5.93% and 13%, respectively.

`CC(C)C[C@H]1C(=O)N2CCC[C@@H]2[C@]2(O)O[C@](NC(=O)[C@H]3C=C4c5cccc6[nH]c(Br)c(c56)C[C@H]4N(C)C3)(C(C)C)C(=O)N12`: the compound was classed as inactive in [8] and in [9]. Further, the activity change, negative = inhibition in assay [4] (at 25.7 µM (top of the series)) is -0.675% (inactive). Besides, the results for the max response in assay [4] (setting [10]) and in [4] (setting [11]) were -7.2% and -5.42%, respectively.

Regarding `O=C1CCCC2C3CC(CN12)C1CCCCN1C3` (stereo not drawn), the Potency entry in assay [2] and in assay [3] was “inactive” in each case. Also, in assay [4] (at 57.5 µM (top of the series)), the activity change, negative = inhibition is 6.45% (inactive). Besides, the figures for the max response in [4] (setting [10]) and in assay [4] (setting [11]) were 7.08% and 15%, respectively.

As to `Oc1ccc2c3c1OC1C(O)CC[C@]4(O)C(C2)N(CC2CCC2)CC[C@]314` (stereo partly drawn), the Potency result in assay [2] and in assay [3] was “inactive” throughout. The activity change, negative = inhibition in assay [4] (at 57.5 µM (top of the series)) was -5.68% (inactive). Moreover, the values for the max response in assay [4] (setting [10]) and in [4] (setting [11]) were 13.5% and 9.11%, respectively.
